Source: PubChem
Sampled rows, rich in hits. Any-hit rate of the full collection: about 10%.
ALOX12 inhib = 12-hLO (ALOX12) enzyme inhibition. Potency, µM (titrated, usually from 57.1 µM), most hits filed as inhibitors. hit rate 0.12% among 150,000. P18054. AID 1452. purified 12-hLO, xylenol orange hydroperoxide absorbance; active = well fitted inhibition curve with a large enough effect; inconclusive = small, poorly fitted or top-dose-only effect; note: nearly all actives have a fitted effect of over 55% in size
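Purified human 12hLO (150 nM), preincubated 15 min with compound, then 40 uM arachidonic acid for 30 min, room temperature, Hepes pH 7.0 with 0.01% Triton X-100. Hydroperoxide detected by ferrous iron/xylenol orange; 573/405 nm absorbance ratio gives reaction progress.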
PNC assembly inh = blocks assembly of the perinucleolar compartment; PC3M PTB-GFP, PNC prevalence imaging, 16 h; active compounds read low; activity change (PNC), negative = inhibition, % at 10 µM; hit rate 3.1% among 140,000; AID 2417;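 active = readout at or below -70, meaning at least 70% loss of cells showing the perinucleolar compartment, a nuclear body marking cancer cells; inconclusive = readout between -30 and a set limit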
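Read-out is percentage of cells bearing a perinucleolar compartment, from automated 20x imaging of fixed, Hoechst-stained PC3M PTB-GFP cells. Cells were seeded 4 h, then exposed 16 h to compound (23 nl of library stock) in duplicate plates.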
Lamin A splicing = modulators of lamin A splicing; HeLa LMNA splicing GFP/RFP minigene ratio, 48 h; Potency, µM (top dose mostly 46.1 µM), usual class: inhibitors; hit rate 0.01% among 200,000; active = well fitted inhibition curve with a large enough effect in the signal ratio, with a control signal flat, not every such curve was filed as active; inconclusive = small, poorly fitted or top-dose-only effect, or effect the other way, or a change in a side signal; the % refers to the signal ratio
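S3 HeLa stable clones carrying a lamin A-EGFP splicing minigene plus DsRed2 were seeded at 600 cells/well in Opti-MEM with 2% FBS, pin-dosed and incubated 48 h at 37°C. Acumen cytometry (488 nm) gave the GFP/RFP total-intensity ratio.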
HPGD block = HPGD (human) dehydrogenase inhibition. purified HPGD, NADH fluorescence kinetic, PGE2 substrate. Potency, µM, usual class: inhibitors. hit rate 4.3% among 150,000
Target sequence (P15428 whole entry, looked up): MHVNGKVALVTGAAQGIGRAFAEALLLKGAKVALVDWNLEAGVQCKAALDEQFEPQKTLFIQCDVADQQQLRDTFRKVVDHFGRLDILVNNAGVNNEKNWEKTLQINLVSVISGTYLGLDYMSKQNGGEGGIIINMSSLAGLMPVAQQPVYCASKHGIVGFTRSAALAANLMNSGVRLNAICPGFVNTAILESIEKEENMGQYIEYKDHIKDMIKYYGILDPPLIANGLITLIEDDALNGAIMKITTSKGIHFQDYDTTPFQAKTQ
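NADH formation kinetics: reaction with 30 uM PGE2 and 1 mM NAD+ (final), 20 nM enzyme, Tris-HCl pH 8 with Tween 20, after 15 min compound preincubation at room temperature. Fluorescence change, last versus first of five reads.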
ALDH1A1 inh = blocks purified human ALDH1A1 activity. P00352. Purified ALDH1A1, NADH fluorescence, propionaldehyde substrate. Potency, µM (series often up to 75.3 µM), actives largely listed as inhibitors. hit rate 7.3% among 220,000
Each line names hits and unclear results; the compound was inactive in the other large screens. Unless noted, calls come from the whole dose curve; as a rule, active = well fitted inhibition curve with a large enough effect (not every such curve was filed as active); inconclusive = small, poorly fitted or top-dose-only effect, or another doubt; inactive = no such curve, though single readings can be large or run the other way.

COc1ccc(-n2c(=O)c(-c3ccc(F)cc3)nc3cnc(N4CCOCC4)nc32)cc1	none (no result: ALOX12 inhib, PNC assembly inh, HPGD block)
Cc1nc2cnccc2n1C	none (no result: ALOX12 inhib, PNC assembly inh, HPGD block)
N#CCSc1nc2cc(C(=O)N3CCC(C(N)=O)CC3)ccc2c2nc3ccccc3n12	PNC assembly inh inconclusive, Lamin A splicing inconclusive, ALDH1A1 inh 28µM
O=C(CN1CCOCC1)Nc1ncc(Cc2ccccc2Cl)s1	PNC assembly inh inconclusive
O=C1c2nc3ccccn3c2C(=O)N1Cc1ccccc1	HPGD block inconclusive, ALDH1A1 inh 18µM
CCOC(=O)CN1CC23C=CC(O2)C(C(=O)NCc2ccc(C)cc2)C3C1=O (stereo unspecified)	HPGD block 15.8µM
O=c1cc(-c2cccc(O)c2)oc2ccc(O)cc12	HPGD block 7.08µM, ALDH1A1 inh inconclusive (no result: PNC assembly inh, Lamin A splicing)
COC(c1ccccc1Br)C(C)/C=C/CCO (stereo unspecified)	ALDH1A1 inh 3.2µM (no result: ALOX12 inhib, PNC assembly inh, Lamin A splicing, HPGD block)
COc1ccc(Br)cc1C1CC(=O)N2CN(Cc3ccccc3)CSC2=C1C#N (stereo unspecified)	HPGD block 7.1µM, ALDH1A1 inh 0.11µM
O=[N+]([O-])c1cnc2ccccc2c1	ALDH1A1 inh 10µM
CCc1cc(C=NC2CCCCC2)c(O)s1	ALOX12 inhib inconclusive, PNC assembly inh inconclusive, HPGD block 4.5µM, ALDH1A1 inh inconclusive
Cc1ccc(S(=O)(=O)CCSc2cccc(C(=O)Nc3ccccc3C(=O)O)c2)cc1	PNC assembly inh inconclusive, Lamin A splicing inconclusive, HPGD block 16µM, ALDH1A1 inh inconclusive
O=c1cc(-c2ccccc2)nc(SCc2ccccc2F)[nH]1	Lamin A splicing inconclusive (no result: ALOX12 inhib, PNC assembly inh, HPGD block)
O=C(NCc1cccnc1)C1CC(=O)N(C2CCCCC2)C1 (stereo unspecified)	none
CCCCC(=O)Nc1cccc(NC(=O)c2cccc([N+](=O)[O-])c2)c1	none (no result: ALOX12 inhib, PNC assembly inh, HPGD block)
O=C1C(=O)c2c(C(=O)c3ccccc3)coc2-c2ccccc21	Lamin A splicing inconclusive, HPGD block 22µM, ALDH1A1 inh inconclusive
CCN(CC)CCCNC(=O)c1c2c(nc3ccccc13)C(=O)N(C1CCCCC1)C2	none (no result: ALOX12 inhib, PNC assembly inh, HPGD block, ALDH1A1 inh)
CCC/C=C(\CCC)C(NC(=O)c1cccs1)c1ccc(C(=O)OC)cc1 (stereo unspecified)	none (no result: PNC assembly inh, Lamin A splicing)
Cc1cc(NC(=O)CSc2nc3c(cc2C#N)CCCC3)no1	HPGD block inconclusive, ALDH1A1 inh inconclusive
Cc1cc(OCC(=O)C(C)(C)C)c2c(C)c(C)c(=O)oc2c1	PNC assembly inh -100.0, Lamin A splicing inconclusive, ALDH1A1 inh inconclusive
O=C(CSc1nnnn1-c1cccc2c1CCCC2)N1CCCCC1	PNC assembly inh inconclusive, Lamin A splicing inconclusive, HPGD block inconclusive, ALDH1A1 inh 31.6µM
COCCn1c(CCc2ccccc2)n[nH]c1=S	ALDH1A1 inh inconclusive (no result: ALOX12 inhib, PNC assembly inh, HPGD block)
CCN(CC)CCCNc1oc(-c2ccc(OC)cc2)nc1C#N	none (no result: ALOX12 inhib, PNC assembly inh, HPGD block, ALDH1A1 inh)
Cc1oc2ncn(CC(C)C)c(=O)c2c1C(=O)NC(C)c1ccccc1 (stereo unspecified)	none (no result: ALOX12 inhib, PNC assembly inh, HPGD block, ALDH1A1 inh)
COc1ccc(C2NC(=O)NC3=C2CCc2ccccc23)cc1 (stereo unspecified)	HPGD block inconclusive, ALDH1A1 inh inconclusive
Cc1ccc(-n2nnnc2SCC(=O)N2CCc3ccccc3C2)c(C)c1	PNC assembly inh inconclusive, Lamin A splicing inconclusive, ALDH1A1 inh inconclusive
Cc1ccc(C)c2[nH]c(=O)c(CN(CCN3CCOCC3)Cc3nnnn3CC3CCCO3)cc12 (stereo unspecified)	ALDH1A1 inh inconclusive
COC(=O)N1[C@H](Cc2ccccc2)C=C[C@]1(C)C(=O)NCc1ccc(N(C)C)cc1	ALDH1A1 inh inconclusive (no result: PNC assembly inh, Lamin A splicing)
O=C(CSc1nnc(Cc2cccs2)n1Cc1ccco1)Nc1ccc(Br)cc1	HPGD block inconclusive, ALDH1A1 inh 20µM
Cc1ccc(-n2nnnc2SCC(=O)N2CCCCC2)cc1	none
CCCCCCCCCCCCCCCC(=O)N[C@@H](COP(=O)(O)O)C(=O)O	HPGD block inconclusive (no result: PNC assembly inh, Lamin A splicing)
Cn1c(C(=O)Nc2ccc3c(c2)OCCO3)cc2c(=O)n(C)c3ccccc3c21	Lamin A splicing inconclusive, HPGD block inconclusive, ALDH1A1 inh 25µM
Cc1cc(S(=O)(=O)Nc2ccccc2C(=O)O)ccc1Cl	PNC assembly inh -117, Lamin A splicing inconclusive
COc1ccccc1CNc1nc(-c2ccco2)nn1S(C)(=O)=O	none (no result: ALOX12 inhib, PNC assembly inh, HPGD block, ALDH1A1 inh)
CNC(=O)C1CCC(Cn2c(=O)c3sccc3n(CC(=O)Nc3ccc(C)c(F)c3)c2=O)CC1 (stereo unspecified)	none (no result: ALOX12 inhib, PNC assembly inh, HPGD block, ALDH1A1 inh)
COc1ccc(CCC(C)NC2C3CC4CC(C3)CC2C4)cc1 (stereo unspecified)	PNC assembly inh -108
COc1ccc(N2C(=O)[C@H]3CCC=C[C@H]3[C@@H]2c2ccccc2Br)cc1	ALDH1A1 inh 7.08µM (no result: PNC assembly inh, Lamin A splicing)
